Screens from PubChem BioAssay.
This is a sample that favours compounds with a hit; in the whole collection about 3.4% have one here.
Giardia FBPA inh = Giardia lamblia aldolase inhibition; A8B2U2; purified Giardia FBPA; Potency, µM (highest dose often 59.6 µM), inactives show top-dose activity, negative = inhibition, actives largely listed as inhibitors; AID 2451; 290,000 tested, 0.71% active; also: nearly all actives have a fitted effect of over 55% in size
Target sequence (A8B2U2 whole entry, looked up): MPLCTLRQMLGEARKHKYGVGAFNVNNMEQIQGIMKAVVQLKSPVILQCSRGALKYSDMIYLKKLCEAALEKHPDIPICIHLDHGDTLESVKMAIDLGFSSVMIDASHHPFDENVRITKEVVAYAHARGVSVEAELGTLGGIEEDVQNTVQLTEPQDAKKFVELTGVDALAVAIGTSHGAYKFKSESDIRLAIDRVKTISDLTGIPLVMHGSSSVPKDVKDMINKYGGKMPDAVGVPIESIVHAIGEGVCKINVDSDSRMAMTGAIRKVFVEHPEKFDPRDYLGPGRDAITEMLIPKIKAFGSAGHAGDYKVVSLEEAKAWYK
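Giardia FBPA (40 nM reagent) was preincubated 10 min at RT with compound (up to 57.5 uM final), then substrate plus GAPDH/TPI/NAD/arsenate coupling system with diaphorase/resazurin was added; resorufin fluorescence (525/598 nm) was read after 20 min.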
RE007 growth inh = less growth of the S. pombe RE007 Vpr strain. 360,000 tested, 0.21% active. Potency, µM (titrated, usually from 92.2 µM), for inactives: top-dose activity change, negative = less growth, usual class: inhibitors. AID 651644. S. pombe RE007 Vpr strain, BacTiter-Glo ATP luminescence, 24 h; active = well fitted falling curve with a large enough effect; inconclusive = small, poorly fitted or top-dose-only effect; inactive = no such curve, though single readings can be large or run the other way; also: nearly all actives have a fitted effect of over 50% in size
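Fission yeast RE007 carrying one integrated HIV-1 vpr copy, seeded at OD 0.01 in PMG+AL medium with 23 nL pinned compound. Grown 24 h at 30 degrees; viability read by BacTiter-Glo luminescence after 5 min.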
Sm TGR block = inhibitors of Schistosoma mansoni thioredoxin glutathione reductase; Q962Y6; purified TGR, DTNB reduction, TNB absorbance 405 nm; Potency, µM (titrated, usually from 114 µM), inactives show top-dose activity change, negative = inhibition, usual class: inhibitors; 360,000 tested, 3% active; AID 485364; also: nearly all actives have a fitted effect of over 60% in size
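TGR 20 nM + NADPH 100 uM (dispensed conc.), cpd preinc 15 min RT; start with NADPH (500 uM addition) then DTNB (15 mM addition). Kinetic TNB absorbance, 405 nm filter. Four-parameter Hill fit across titration.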
AmpC detergent = inhibitors of E. coli AmpC beta-lactamase with detergent. P00811. AmpC hydrolysis of nitrocefin, absorbance 480 nm, 0.01% Triton. Potency, µM (doses to about 114 µM), for inactives: top-dose activity change, negative = inhibition, most hits filed as inhibitors. 370,000 tested, 0.041% active. AID 485294;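 also: 0% = no-compound wells and -100% = no-enzyme wells; nearly all actives have a fitted effect of over 25% in size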
Target sequence (P00811 whole entry, looked up): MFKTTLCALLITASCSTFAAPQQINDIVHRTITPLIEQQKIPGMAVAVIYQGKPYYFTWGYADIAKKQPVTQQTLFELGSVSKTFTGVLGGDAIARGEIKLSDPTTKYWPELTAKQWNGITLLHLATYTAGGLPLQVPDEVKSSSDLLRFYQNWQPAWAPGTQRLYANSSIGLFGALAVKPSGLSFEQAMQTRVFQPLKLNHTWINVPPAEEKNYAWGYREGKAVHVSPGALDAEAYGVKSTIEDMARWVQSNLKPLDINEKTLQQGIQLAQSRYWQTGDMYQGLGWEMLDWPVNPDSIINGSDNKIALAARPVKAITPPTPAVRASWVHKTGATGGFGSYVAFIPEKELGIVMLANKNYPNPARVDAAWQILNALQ
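20 mM phosphate pH 7.0 + 0.01% (detergent screen) or 0.0001% Triton X-100; 5.3 nM AmpC reagent; cpd preinc 15 min RT; nitrocefin (800 uM stock) to start; A480 q20 s × 4 min; Activity was normalised to no-enzyme and no-compound control wells.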
AmpC no deterg = blocks E. coli AmpC beta-lactamase in detergent-free assay; P00811; 330,000 tested, 0.52% active; AID 485341; AmpC nitrocefin hydrolysis, absorbance 480 nm, 0.0001% Triton; Potency, µM (top dose mostly 57.1 µM), without a hit: at the top dose activity change, negative = inhibition, actives largely listed as inhibitors;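 also: plate controls were no compound for no effect and no enzyme for full effect; nearly all actives have a fitted effect of over 20% in size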
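20 mM phosphate pH 7.0 + 0.01% (detergent screen) or 0.0001% Triton X-100; 5.3 nM AmpC reagent; cpd preinc 15 min RT; nitrocefin (800 uM stock) to start; A480 q20 s × 4 min; Activity was normalised to no-enzyme and no-compound control wells.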
* marks the source's active call; other numbers are inactive results; ? = inconclusive; . = no result given; [ ] = dose if it differs, or a comment. Unless noted, calls follow the shape of the dose curve; as a rule, active = well fitted curve in the direction sought with a large enough effect; inconclusive = small, poorly fitted or top-dose-only effect, or another doubt; inactive = no such curve, though single readings can be large; an effect the other way counts as inactive or inconclusive. Unless noted, % is scaled to controls: 0 for no effect and ±100 for the full control effect; potency is read from the fitted curve at half-maximal effect.

SMILES | Giardia FBPA inh | RE007 growth inh | Sm TGR block | AmpC detergent | AmpC no deterg
NCCSC1CC(=O)N(Cc2ccc(F)cc2)C1=O (stereo not given) | 2% | -20% | 7.9µM* | -13% | -22%
CC1CCCN(CCCOc2ccc(Br)cc2Cl)C1 (stereo not given) | ? | -22% | 16% | 3% | 2%
COCCN(C(=O)COC(=O)/C=C/c1ccco1)c1c(N)n(Cc2ccccc2)c(=O)[nH]c1=O | -1% | -4% | -19% | ? | 4%
OCCCc1nc2n(n1)C(c1cccs1)C=C(c1ccc(Br)cc1)N2 (stereo not given) | -11% | . | 25µM* | -12% | 116%
Cc1ccccc1C(=O)O/N=C(\c1ccccc1)c1ccccn1 | -3% | -3% | -7% | -7% | -2%
CC(=O)Nc1sc(N/N=C/c2ccccc2F)nc1-c1ccc(C)cc1 | -9% | -1% | 32µM* | -2% | -39%
COC(=O)CNc1n[nH]c(=S)[nH]c1=O | ? | 23% | -14% | -11% | -16%
NC(=O)CSc1nnc(-c2cccc(S(=O)(=O)N3CCOCC3)c2)n1C1CCCCCC1 | 3% | -14% | -30% | 5% | -1%
O=C(O)CN1C(=O)/C(=C\c2cc(Br)ccc2OCc2ccc([N+](=O)[O-])cc2)SC1=S | -6% | 10% | ? | -4% | 20µM*
O=C(/C=C\c1ccc(-c2ccccc2)o1)c1ccccc1 | -23% | 6% | 11µM* | ? | -27%
CCOc1ccc(OCC)c(NC(=O)C2C3C=CC(O3)C2C(=O)O)c1 (stereo not given) | . | -4% | . | . | .
O=C(NNC(=O)C1CCCCC1)c1ccco1 | 10% | 10% | -1% | -6% | -9%
CCOc1ccc(C(=O)CN2CCN(S(=O)(=O)c3ccc(Cl)cc3)CC2)cc1 | -7% | -2% | 32µM* | -5% | 5%
S=c1sc2c(Cl)ncnc2n1-c1ccccc1 | 3% | -13% | 3.2µM* | 4% | -17%
Cc1cccc(NCCC(=O)c2ccc(Br)cc2)c1 | 5% | ? | 5.6µM* | 1% | -25%
COCCN1C(=O)COc2ccccc2C1C(=O)NC1CCCCC1 (stereo not given) | . | -16% | . | . | .
c1ccc(N2CCN(c3ncnc4sc5c(c34)CCC5)CC2)cc1 | 0% | 12% | -2% | -13% | -10%
Cc1cc(C)n(-c2nc3ccccc3c(=O)n2OCc2ccc(F)cc2)n1 | -14% | -7% | -9% | 32µM* | 45%
COc1ccc(C(=O)/C=C/C(=O)N(CC(=O)NC2CCCCC2)Cc2ccc(F)cc2)c(O)c1 | 2% | -4% | 3.5µM* | 2% | 31%
COc1ccc(C2C3=C(CC(c4ccco4)CC3=O)Nc3ccccc3N2C(C)=O)cc1 (stereo not given) | 2% | 9% | 15% | ? | 6%
Cc1ccc(SC[C@H](c2ccccc2)N2CCN(CC(C)C)CCC2=O)cc1 | 7% | -20% | 32µM* | 7% | -9%
COc1cc(C(=O)NC2CCN(CC(=O)NC3CCCCC3C)CC2)cc(OC)c1OC (stereo not given) | 0% | 4% | -1% | -8% | 28%
CC(C)COC(=O)C(C)Nc1n[nH]c(=S)[nH]c1=O (stereo not given) | 0% | 54% | 0% | 0% | -7%
COc1ccc(CN2C(=O)NC(=O)/C(=C\c3ccco3)C2=O)cc1 | 1% | -14% | ? | ? | -51%
O=S(=O)(c1ccc(Cl)c(NC(=S)Nc2cccc(O)c2)c1)N1CCOCC1 | -25% | 5% | 11µM* | 2% | -34%
SMILES | Giardia FBPA inh | RE007 growth inh | Sm TGR block | AmpC detergent | AmpC no deterg
CCS(=O)(=O)c1ncc(Cl)c(C(=O)N2CCN(c3ccc(OC)cc3)CC2)n1 | . | . | 35µM* | 0% | .
CCOC(=O)C1(C)/C(=N/Nc2cccc(Cl)c2)C(=O)C(=O)N1c1ccccc1 (stereo not given) | -6% | 20% | 0% | -4% | -19%
Cc1cc(C)c(/C=C/c2onc(C)c2S(=O)(=O)N2CCC(C(=O)Nc3cccc(C)c3C)CC2)c(C)c1 | . | . | 2% | -9% | .
Cc1cccc(N2C(=O)CC(N3CCC(c4nc5ccccc5[nH]4)CC3)C2=O)c1 (stereo not given) | 3% | 28µM* | 35µM* | 4% | 12%
CCCC(=O)Nc1ccc2c(c1)nc1n2CCN(CCOC)C1 | ? | -18% | 20µM* | 3% | 15%
O=C(COC(=O)c1ccccc1[N+](=O)[O-])c1ccc(C2CCCCC2)cc1 | -4% | 12% | 9% | 4% | -12%
O=C(c1ccco1)N1CCN(C2CC(=O)N(c3ccccc3)C2=O)CC1 (stereo not given) | 2% | -27% | 50µM* | 6% | -2%
O=C1CCCCc2cc(O)c(O)cc21 | . | -10% | . | . | .
O=C(Nc1nccs1)c1cc2sccc2n1Cc1ccc(F)cc1 | -9% | -6% | 0% | -10% | 22µM*
CCCC(C)c1nnc(NC(=O)CCS(=O)(=O)c2ccccc2)s1 (stereo not given) | 4% | ? | 89µM* | -11% | -4%
Cc1ccc(OCCC(=O)OCC(=O)N2CCN(S(=O)(=O)c3ccc(Cl)cc3)CC2)cc1 | . | 2% | -14% | 11% | 5%
COc1cc(CNCCc2ccc(S(N)(=O)=O)cc2)ccc1OCC(=O)NC(C)(C)C | -7% | -13% | -9% | -15% | -39%
COC(=O)c1ccccc1NC(=O)CCS(=O)(=O)c1ccc(Br)cc1 | -16% | 3% | 10µM* | 4% | -24%
O=C(NNC(=S)NCc1ccccc1)c1ccc2c(c1)OCO2 | 7% | 2% | -6% | ? | -12%
Cc1ccc(N(CC(C)C)S(=O)(=O)c2nnc(NC(=O)c3ccco3)s2)cc1 | . | . | 12% | 1% | .
CCCCN1C(=O)C(=O)N(CC(=O)Nc2sc(C)c(C)c2C(=O)OC)C1=O | . | -11% | -22% | 4% | 6%
CCN1CC=C2C(C#N)=C(N)C(C#N)(C#N)C(CCc3ccccc3)C2C1 (stereo not given) | ? | -8% | 28µM* | ? | -13%
CC(C)CCn1c(=O)c2ccccc2n2c(=S)[nH]nc12 | 29% | -17% | -2% | -7% | -39%
COC(=O)c1ccc(-c2ccc(C(c3c(C)[nH][nH]c3=O)c3c(C)[nH][nH]c3=O)o2)cc1 | 4.5µM* | 7% | 8.9µM* | ? | -51%
CCc1nnc(NC(=O)CCS(=O)(=O)c2ccccc2)s1 | 1% | -13% | 22µM* | -13% | -4%
O=C(O)C1=C[C@@H](c2ccc(Br)cc2)C[C@@H](OCc2ccc(CO)cc2)O1 | 27% | 7% | 40µM* | -2% | -18%
COc1ccc(C2=CC(c3ccc(OC)c(OC)c3)n3nnnc3N2)c(OC)c1 (stereo not given) | -14% | -12% | 40µM* | ? | 48%
CCc1ccc(-c2nc(SCC(=O)NCCOC)c(-c3ccc(C)cc3)[nH]2)cc1 | . | . | 0% | -4% | .
